Test results: PubChem BioAssay
Calls of active or inactive are those of the source. Cut-off read from the data, not from the text of the source: active = nuclear beta-catenin stimulation mostly above about 4.2% (no sharp cut-off); inactive = mostly below about 10%.

Test: Wnt pathway potentiators raising nuclear beta-catenin – imaging, WNT3A-conditioned medium, mouse C2C12, NPC library, primary screen (AID 1117326); note: reference of the scale not given here
Settings: at 10 µM, stronger effect = higher value

SMILES	nuclear beta-catenin stimulation
CC(C)(C)C(=O)Oc1ccc(S(=O)(=O)Nc2ccccc2C(=O)NCC(=O)O)cc1	0.7% (inactive)
N[C@@H](Cc1c[nH]c2ccc(O)cc12)C(=O)O	1.6% (inactive)
O=C(Nc1ccc(S(=O)(=O)N2CCOCC2)cc1)c1cc(Cl)ccc1NS(=O)(=O)c1ccc(Cl)s1	0.9% (inactive)
CCCCN(CCCC)CC(O)c1cc(Cl)cc2c1-c1ccc(Cl)cc1/C2=C/c1ccc(Cl)cc1 (stereo not drawn)	0.5% (inactive)
N#Cc1c(N(CC(=O)O)CC(=O)O)sc(C(=O)O)c1CC(=O)O	-1.5% (inactive)
N=C(N)c1ccc2cc(OC(=O)c3ccc(N=C(N)N)cc3)ccc2c1	0% (inactive)
COC(c1ccccc1)(c1ccccc1)[C@H](Oc1nc(C)cc(C)n1)C(=O)O	-1.5% (inactive)
NC(=O)c1ncn([C@@H]2O[C@H](CO)[C@@H](O)[C@H]2O)c1N	1.3% (inactive)
c1cnc2cc3c(cc2n1)C1CNCC3C1	-1.2% (inactive)
CC(C(=O)O)c1ccc2c(c1)CC(=O)c1ccccc1S2 (stereo not drawn)	-0.5% (inactive)
CN(C)C(=O)COC(=O)Cc1ccc(OC(=O)c2ccc(N=C(N)N)cc2)cc1	1.4% (inactive)
CCCCc1oc2ccc(NS(C)(=O)=O)cc2c1C(=O)c1ccc(OCCCN(CCCC)CCCC)cc1	-3.1% (inactive)
CC(C)C[C@H](NC(=O)[C@H](CCc1ccccc1)NC(=O)CN1CCOCC1)C(=O)N[C@@H](Cc1ccccc1)C(=O)N[C@@H](CC(C)C)C(=O)[C@@]1(C)CO1	106% (active)

Same assay, conditions: stimulation, at 2 µM, stronger effect = higher value

SMILES	nuclear beta-catenin stimulation [%]
Cc1cc(=O)c2c(O)c3c(O)cc(=O)c4c3c3c(cc(O)c1c23)C(C)(C)C=4O	68.1
CC(C)OC(=O)OCOP(=O)(CO[C@H](C)Cn1cnc2c(N)ncnc21)OCOC(=O)OC(C)C	3
O=C(O)c1ccc(-n2nc(-c3ccccc3O)nc2-c2ccccc2O)cc1	-2.6
COc1ccc(-c2ccc3cc(C(=O)O)ccc3c2)cc1C12CC3CC(CC(C3)C1)C2	32.2
COCCCN1CCC(NC(=O)c2cc(Cl)c(N)c3c2OCC3)CC1	-2
CCOC(=O)c1c(C)n(C)c2ccc(O)cc12	2.1
NCCCC(N)(C(=O)O)C(F)F (stereo not drawn)	-0.3
CN1CCCN=C1/C=C/c1cccs1	0
CC(=O)N[C@H]1[C@H]([C@H](O)[C@H](O)CO)OC(C(=O)O)=C[C@@H]1N=C(N)N	0.5
O=[N+]([O-])c1cncn1CCN1CCOCC1	0.4
C=CC(=O)Nc1cc2c(Nc3ccc(F)c(Cl)c3)ncnc2cc1OCCCN1CCOCC1	9.2
Cc1ccc(C(=O)c2cc(O)c(O)c([N+](=O)[O-])c2)cc1	1.2
Cc1nnc(C(=O)NC(C)(C)c2nc(C(=O)NCc3ccc(F)cc3)c(O)c(=O)n2C)o1	0.5
Cc1ccccc1C(=O)Nc1ccc(C(=O)N2CCCC(O)c3cc(Cl)ccc32)c(C)c1 (stereo not drawn)	1.4
COc1ccc2cccc(CCNC(C)=O)c2c1	-1
Cc1cc2c(cc1CC(=O)c1sccc1S(=O)(=O)Nc1onc(C)c1Cl)OCO2	3
C[C@]12CCC(=O)C=C1[C@@H]1C[C@@H]1[C@H]1[C@@H]3[C@@H]4C[C@@H]4[C@@]4(CCC(=O)O4)[C@@]3(C)CC[C@@H]12	3
CCC1=C[C@@H]2CN(C1)Cc1c([nH]c3ccccc13)[C@@](C(=O)OC)(c1cc3c(cc1OC)N(C)[C@H]1[C@@](O)(C(=O)OC)[C@H](OC(C)=O)[C@]4(CC)C=CCN5CC[C@]31[C@@H]54)C2	72.7
CC1(C)CCC(C)(C)c2cc(NC(=O)c3ccc(C(=O)O)cc3)ccc21	8.5
Cc1ccc(Nc2nccc(N(C)c3ccc4c(C)n(C)nc4c3)n2)cc1S(N)(=O)=O	1

SMILES	nuclear beta-catenin stimulation [%]
Clc1ccc(C(Cn2ccnc2)OCc2ccc(Sc3ccccc3)cc2)c(Cl)c1 (stereo not drawn)	0
CNC(=O)c1ccccc1Sc1ccc2c(/C=C/c3ccccn3)n[nH]c2c1	7.2
CCOC(=O)c1ccc(C#Cc2ccc3c(c2)C(C)(C)CCS3)nc1	4.9
CC(=O)OCC(=O)[C@@]12N=C(C)O[C@@H]1C[C@H]1[C@@H]3CCC4=CC(=O)C=C[C@]4(C)[C@H]3[C@@H](O)C[C@@]12C	3.9
O=P(O)(O)C(O)(Cn1ccnc1)P(=O)(O)O	1
O=c1cc(O)c(Cl)c[nH]1	-0.5
Clc1ccc(C(Cn2ccnc2)OCc2c(Cl)cccc2Cl)c(Cl)c1 (stereo not drawn)	-1.1
CC(C)(C)C(=O)Oc1ccc(S(=O)(=O)Nc2ccccc2C(=O)NCC(=O)O)cc1	1.7
N[C@@H](Cc1c[nH]c2ccc(O)cc12)C(=O)O	3.9
O=C(Nc1ccc(S(=O)(=O)N2CCOCC2)cc1)c1cc(Cl)ccc1NS(=O)(=O)c1ccc(Cl)s1	-0.5
CCCCN(CCCC)CC(O)c1cc(Cl)cc2c1-c1ccc(Cl)cc1/C2=C/c1ccc(Cl)cc1 (stereo not drawn)	-0.3
N#Cc1c(N(CC(=O)O)CC(=O)O)sc(C(=O)O)c1CC(=O)O	-0.9
N=C(N)c1ccc2cc(OC(=O)c3ccc(N=C(N)N)cc3)ccc2c1	0.3
COC(c1ccccc1)(c1ccccc1)[C@H](Oc1nc(C)cc(C)n1)C(=O)O	0
NC(=O)c1ncn([C@@H]2O[C@H](CO)[C@@H](O)[C@H]2O)c1N	1.8
c1cnc2cc3c(cc2n1)C1CNCC3C1	-0.4
CC(C(=O)O)c1ccc2c(c1)CC(=O)c1ccccc1S2 (stereo not drawn)	-1.2
CN(C)C(=O)COC(=O)Cc1ccc(OC(=O)c2ccc(N=C(N)N)cc2)cc1	0.4
CCCCc1oc2ccc(NS(C)(=O)=O)cc2c1C(=O)c1ccc(OCCCN(CCCC)CCCC)cc1	2
CC(C)C[C@H](NC(=O)[C@H](CCc1ccccc1)NC(=O)CN1CCOCC1)C(=O)N[C@@H](Cc1ccccc1)C(=O)N[C@@H](CC(C)C)C(=O)[C@@]1(C)CO1	129
